Growth data for 38 molecules are collected here from PubChem BioAssay (NCI).

This is part of a sample that, as a whole, favours compounds with a hit. Of some 83,000 tested, about 20% had one in any assay.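 Single-concentration screen, 48 h exposure, 96-well plates. Endpoint: percent growth. Below 10 = active.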 Activity calls are given as the source filed them.

In the first assay the test system is CCRF-CEM leukemia. The assay is described as follows: NCI-60 one-dose screen, 48 h (100 = growth as untreated, 0 = no growth, -100 = all killed). The conditions noted are these: 10 µM unless noted.
With `O=C(c1ccc(Cl)cc1)C1[C@H](c2ccccc2Cl)[C@@H](c2ccccc2)NC12C(=O)Nc1ccc(Br)cc12` (stereo not given in full), the growth is -13.5% (active). Take `O=C(CSc1nnc(-c2ccc(-c3nc4ccc(Cl)cc4[nH]3)cc2)o1)Nc1ccc(Cl)cc1`: the growth was 4.89% (active). For the molecule `N#Cc1c(NC(=O)N2CCOCC2)n(-c2ccc(OC(F)(F)F)cc2)c2cc(F)ccc12`, the growth was 85.5% (inactive).

In the case of `O=C(N/N=C/c1ccc(Cl)o1)c1[nH]c2ccc(Br)cc2c1-c1ccccc1`, the growth is -2.11% (active).

As for `CC1=C(C(=O)OCc2ccccc2)C(c2cccc3ccccc23)n2c(nc3ccccc32)N1` (stereo not given), the growth is 25.8% (inactive). Same read-out and setting: the value for `CC1=NN(C2=NC(=O)C(CC(=O)Nc3ccccc3C(F)(F)F)S2)C(c2ccc(N(C)C)cc2)C1` (stereo not given) was 36.9% (inactive); that for `CN1C(=O)C2(C(C#N)=C(c3ccc(Cl)cc3)Nc3c2c(-c2ccccc2)nn3-c2ccccc2)c2ccccc21` (stereo not given) was 75.6% (inactive); that for `O=[N+]([O-])c1cccc(-c2nnc3c(/C=C/c4ccc(F)cc4)nc4ccccc4n23)c1` was 102% (inactive). With `COC(=O)c1cc(C(C)=O)n2c3ccccc3c3ccccc3c12`, the growth is 85.2% (inactive). On the same count and under the same terms, the value for `CCCCCCCOc1ccc(S(=O)(=O)Nc2ccc(C)c(F)c2C(=O)O)cc1` was 81.6% (inactive); that for `COc1ccc2[nH]cc(-c3cc4nc(-c5cn(C)c6ncc(Br)cc56)cc(N)n4n3)c2c1` was -31% (active).

As to `COc1ccc2c(c1)N=c1c-2cc2c(O)[nH]c(=S)n2c1=O`, the growth is 11.1% (inactive).

As for `CC(C)C[C@H](NC(=O)[C@@H]1CCCCCCCCCCC(=O)N[C@@H](CC(=O)N2CCC[C@@H]2C2CCCC2)C(=O)N1)B(O)O`, the growth is 44% (inactive). On the same count and under the same terms, the value for `O=C1NC(=S)/C(=C/c2cn(-c3ccccc3)nc2-c2ccccc2)S1` was 30.9% (inactive); that for `CN(C)C(=O)c1cc(-c2ccc3ncnc(N4CCc5cc(F)c(Cl)cc54)c3c2)cnc1N` was -20.5% (active).

On to `N#C/C(=C/c1ccc(Cl)cc1)c1nnc(NC(=O)c2ccc(-n3c(=O)[nH]c4ccccc4c3=O)cc2)s1`, for which the growth was 97.9% (inactive). Take `COc1c(B(O)O)cc(F)cc1-c1nc2c(F)cc3[nH]ncc3c2c2c1CCCC2`: the growth is -3.23% (active).

Turning to `O=C(CSc1nc2sc3c(c2c(=O)n1-c1ccc(Cl)cc1)CCCC3)NNC(=O)c1ccc(Br)cc1`, the growth is 61.2% (inactive). `CN(C)c1ccc(/C=C/c2n(Cc3ccc4ccccc4c3)c3ccccc3[n+]2Cc2ccc3ccccc3c2)cc1`: the growth is -48.5% (active). Consider `COc1ccc2[nH]c(=O)cc(-n3ncc(C(=O)/C=C/c4cc(OC)c(OC)c(OC)c4)c3C)c2c1`, for which the growth was -20.4% (active).

In the case of `COc1ccc(C(=O)C[n+]2cccc3c4ccccc4ccc32)cc1`, the growth is 52.5% (inactive). With `CN1CCc2c(sc3ncnc(N/N=C/c4cccc(Cl)c4Cl)c23)C1`, the growth is 4.9% (active). Still for that read-out and setting: the value for `COc1ccc2[nH]c(O)c(N=Nc3nc(-c4ccccc4)cs3)c2c1` was 44% (inactive); that for `COc1ccc(N=Nc2c(N)nn3c(N)c(C#N)c(-c4ccc(F)cc4)nc23)cc1` was 86.7% (inactive); that for `C=CCSc1nnc(-c2ccc(-c3nc4ccccc4[nH]3)cc2)o1` was 32.6% (inactive). In the case of `Cc1oc(-c2ccccc2)nc1CN[C@@H]1C[C@@H]2C[C@H]([C@H]1C)C2(C)C`, the growth was 23.7% (inactive).

As for `COc1ccc(NC2=C(I)C(=O)C(C)=C(C)C2=O)cc1`, the growth was -11.1% (active).

In a further assay the test system is MOLT-4 leukemia. The assay is described as above. The conditions noted are these: 10 µM unless noted.
On to `O=C(Nc1nc2ccccc2s1)Nc1ccccc1Cl`, for which the growth was 107% (inactive). Take `Cc1ccc(C(=O)Nc2cc(-n3ccnc3C)cc(C(F)(F)F)c2)cc1C#Cc1cnc2cccnn12`: the growth is 4.23% (active).

Consider `O=C(c1ccc(O)cc1)C1[C@H](c2ccc(Cl)cc2)[C@@H](c2ccccc2)NC12C(=O)Nc1ccccc12` (stereo not given in full), for which the growth is -34.3% (active). Still for that read-out and setting: the value for `COc1ccc(-c2nc3ccc(-c4nnc(SCC(=O)Nc5ccc(/C(C)=N\O)cc5)o4)cc3[nH]2)cc1` was 55.9% (inactive). The same measure, in the same setting: the value for `C[C@H]1[C@@H](CC(=O)N[C@@H](Cc2coc3ccccc23)B(O)O)O[C@@H]2OC3(C)CC[C@H]4[C@H](C)CC[C@@H]1[C@@]24O3` was 14.2% (inactive); that for `Cc1cc(C(NC(=O)C2CC3(CC(Nc4cccc5c4C(=O)N(C4CCC(=O)NC4=O)C5=O)C3)C2)c2ccc3c(c2)OC(F)(F)O3)c(O)c2ncccc12` (stereo not given) was 4.24% (active). Take `NC(=O)c1ccc(-c2ccc3ncnc(N4CCc5cc(F)c(Cl)cc54)c3c2)cn1`: the growth is 18.4% (inactive). On to `CCN1C(=O)N(CC)C2NNC(Sc3c(C(=O)O)c4ccccc4n(CCC(C)C)c3=O)=NC21` (stereo not given), for which the growth was 3.81% (active). Still for that read-out and setting: the value for `COc1ccc2[nH]c(O)c(N=Nc3nc(-c4ccc(Cl)cc4)cs3)c2c1` was -16.5% (active). For the molecule `CC[C@]12C=CCN3CC[C@@]4(c5ccc(OC)cc5N(C)[C@H]4[C@@](O)(C(=O)OC)[C@@H]1OC(=O)CCCC[P+](c1ccc(F)cc1)(c1ccc(F)cc1)c1ccc(F)cc1)[C@@H]32`, the growth was 29.1% (inactive).

With `COc1cccc(/C=C/c2nc3ccccc3c(=O)n2CC(=O)Nc2ccccc2)c1`, the growth was 94.2% (inactive). As to `O=C(c1ccc(Cl)cc1)C1[C@H](c2ccccc2Cl)[C@@H](c2ccccc2)NC12C(=O)Nc1ccc(Br)cc12` (stereo not given in full), the growth was -24.5% (active). As to `O=C(CSc1nnc(-c2ccc(-c3nc4ccc(Cl)cc4[nH]3)cc2)o1)Nc1ccc(Cl)cc1`, the growth is 5.53% (active).

In the case of `N#Cc1c(NC(=O)N2CCOCC2)n(-c2ccc(OC(F)(F)F)cc2)c2cc(F)ccc12`, the growth was 68.7% (inactive). In the case of `O=C(N/N=C/c1ccc(Cl)o1)c1[nH]c2ccc(Br)cc2c1-c1ccccc1`, the growth was 3.03% (active). Regarding `CC1=C(C(=O)OCc2ccccc2)C(c2cccc3ccccc23)n2c(nc3ccccc32)N1` (stereo not given), the growth is 32.3% (inactive). As for `CC1=NN(C2=NC(=O)C(CC(=O)Nc3ccccc3C(F)(F)F)S2)C(c2ccc(N(C)C)cc2)C1` (stereo not given), the growth was 28.4% (inactive).

Turning to `CN1C(=O)C2(C(C#N)=C(c3ccc(Cl)cc3)Nc3c2c(-c2ccccc2)nn3-c2ccccc2)c2ccccc21` (stereo not given), the growth was 64.4% (inactive). On the same count and under the same terms, the value for `O=[N+]([O-])c1cccc(-c2nnc3c(/C=C/c4ccc(F)cc4)nc4ccccc4n23)c1` was 90.7% (inactive); that for `COC(=O)c1cc(C(C)=O)n2c3ccccc3c3ccccc3c12` was 73.3% (inactive); that for `CCCCCCCOc1ccc(S(=O)(=O)Nc2ccc(C)c(F)c2C(=O)O)cc1` was 98.3% (inactive). `COc1ccc2[nH]cc(-c3cc4nc(-c5cn(C)c6ncc(Br)cc56)cc(N)n4n3)c2c1`: the growth was -27.5% (active).

Consider `COc1ccc2c(c1)N=c1c-2cc2c(O)[nH]c(=S)n2c1=O`, for which the growth was 35.1% (inactive). On the same count and under the same terms, the value for `CC(C)C[C@H](NC(=O)[C@@H]1CCCCCCCCCCC(=O)N[C@@H](CC(=O)N2CCC[C@@H]2C2CCCC2)C(=O)N1)B(O)O` was -19.9% (active); that for `O=C1NC(=S)/C(=C/c2cn(-c3ccccc3)nc2-c2ccccc2)S1` was 33.5% (inactive). In the case of `CN(C)C(=O)c1cc(-c2ccc3ncnc(N4CCc5cc(F)c(Cl)cc54)c3c2)cnc1N`, the growth is -38.3% (active).

`N#C/C(=C/c1ccc(Cl)cc1)c1nnc(NC(=O)c2ccc(-n3c(=O)[nH]c4ccccc4c3=O)cc2)s1`: the growth was 94.9% (inactive).

Regarding `COc1c(B(O)O)cc(F)cc1-c1nc2c(F)cc3[nH]ncc3c2c2c1CCCC2`, the growth is 17% (inactive). The same measure, in the same setting: the value for `O=C(CSc1nc2sc3c(c2c(=O)n1-c1ccc(Cl)cc1)CCCC3)NNC(=O)c1ccc(Br)cc1` was 73.2% (inactive); that for `CN(C)c1ccc(/C=C/c2n(Cc3ccc4ccccc4c3)c3ccccc3[n+]2Cc2ccc3ccccc3c2)cc1` was -38.1% (active); that for `COc1ccc2[nH]c(=O)cc(-n3ncc(C(=O)/C=C/c4cc(OC)c(OC)c(OC)c4)c3C)c2c1` was -7.45% (active).

For `COc1ccc(C(=O)C[n+]2cccc3c4ccccc4ccc32)cc1`, the growth is 32% (inactive). Turning to `CN1CCc2c(sc3ncnc(N/N=C/c4cccc(Cl)c4Cl)c23)C1`, the growth is 6.34% (active). The same measure, in the same setting: the value for `COc1ccc2[nH]c(O)c(N=Nc3nc(-c4ccccc4)cs3)c2c1` was 42.5% (inactive); that for `COc1ccc(N=Nc2c(N)nn3c(N)c(C#N)c(-c4ccc(F)cc4)nc23)cc1` was 77.6% (inactive); that for `C=CCSc1nnc(-c2ccc(-c3nc4ccccc4[nH]3)cc2)o1` was 38.1% (inactive). The same measure, in the same setting: the value for `Cc1oc(-c2ccccc2)nc1CN[C@@H]1C[C@@H]2C[C@H]([C@H]1C)C2(C)C` was 0.127% (active); that for `COc1ccc(NC2=C(I)C(=O)C(C)=C(C)C2=O)cc1` was -6.32% (active).
